Most compounds without a hit are left out; they make up all but 8% or so of the library.
Marburg entry: qHTS for Inhibitors of binding or entry into cells for Marburg Virus; Marburg virus pseudotype entry/binding inhibition, cell-based; Potency, µM (series often up to 49.2 µM), for inactives: at the highest dose activity change, negative = inhibition, actives largely listed as inhibitors; 18,000 tested, 6.5% active
Lassa entry: qHTS for Inhibitors of binding or entry into cells for Lassa Virus. Lassa virus pseudotyped entry inhibition, cell-based qHTS. 18,000 tested, 4.1% active. AID 720533, 2013. Potency, µM (series often up to 49.2 µM), without a hit: at the top dose activity change, negative = inhibition, hits mostly inhibitors
An asterisk follows results filed as active; u = inconclusive; x = no result given; ! = not confirmed by another sample; [ ] = remark or other dose. Calls come from the whole dose curve; tested in HEK293 cells. % is set by controls: 0 for no effect and ±100 for the full control effect; potency is the fitted concentration of half-maximal effect.

SMILES	Marburg entry	Lassa entry
O=C(Nc1ccc(Cl)cc1)OC[C@@H]1CSCCS(=O)(=O)N1	33%	42%
O=C(c1ccc([N+](=O)[O-])cc1)N1[C@H](COCc2ccccc2)C=CS1(=O)=O	-20%	-20%
CC(C)N(CCC(=O)c1ccc2ccccc2c1)Cc1ccccc1	u	32µM*
COc1ccc2c(c1OC)C(Cc1ccccc1)N1CCc3cc4c(cc3C1C2)OCO4 (stereo unspecified)	-7%	u
CCCCCCCC/C=C\CCCCCCCC(=O)N[C@@H](CO)Cc1ccc(O)cc1	u	28µM*
C[C@H](N)[C@H](O)c1cccc(O)c1	1%[17.8 µM]	-3%[17.8 µM]
COc1ccc(CN2CCNCC2)c(OC)c1OC	9%[17.8 µM]	0%[17.8 µM]
Cc1cccc(C(=O)NCC2Cc3cc(F)cc(-c4cnccn4)c3O2)n1 (stereo unspecified)	4%	-7%
CC[C@H](C)[C@H](NC(=O)[C@H](CC(C)C)NC(=O)[C@@H](N)CO)C(=O)NCC(=O)N[C@@H](CCCN=C(N)N)C(=O)N[C@@H](CC(C)C)C(=O)O	7%	-2%
C=CC1CC(C=C)OP(=O)(OC[C@H](C)[C@@H](O[Si](C)(C)C(C)(C)C)[C@@H](C)C=C)O1 (stereo partly specified)	49%	17%
O=C(NC[C@@H]1CCCCN1)c1cc(OCC(F)(F)F)ccc1OCC(F)(F)F	-19%[17.8 µM]	1%[17.8 µM]
CC(C)OC(=O)c1cn(Cc2c(F)cccc2F)c2sc(-c3ccc(NC(=O)C(C)C)cc3)c(CN(C)Cc3ccccc3)c2c1=O	2.5µM*	16µM*
COc1cccc(C2(CC(=O)N3CCN(c4ccccc4O)CC3)CC(=O)N(C3CCCC3)C2=O)c1 (stereo unspecified)	-14%	-27%
CCCCCCCCNCCS(=O)(=O)NCc1ccccc1OC	u	-8%
O=C(O)CCc1nc2ccccc2[nH]1	-4%	-11%
COC1=C[C@H](C(=O)NCCNC(C)=O)[C@@]2(C)Cc3ccccc3[C@@H]2CC1=O	-20%[8.59 µM]	x
COc1ccc(C(=O)CC(=O)c2c(O)cc(OC)cc2OC)cc1	18%[8.59 µM]	-12%[8.59 µM]
C=CC[C@]1(C(=O)OC)C=C[C@H](C)[C@@H](c2ccccc2)N1C(=O)C(F)(F)F	-15%[8.59 µM]	10%[8.59 µM]
Cc1nc(CN2CCN(C(=O)CC3(c4ccccc4Cl)CC(=O)N(C)C3=O)CC2)cs1 (stereo unspecified)	-8%	-14%
COc1ccc(CN2CCC3(CCC(CNC(=O)C4CCCO4)O3)CC2)c(C)c1C (stereo unspecified)	1.3µM*	-10%
CC(=O)Nc1ccc(NC(=S)NC(=O)c2ccc(C(C)(C)C)cc2)cc1	7.1µM*	32µM*
NC1[C@H]2CN(c3nc4c(cc3F)c(=O)c(C(=O)O)cn4-c3ccc(F)cc3F)C[C@@H]12 (stereo partly specified)	-19%	-2%
CCOc1ccc(C=C2SC(=O)N(CCN)C2=O)cc1	11µM*	13µM*
CC(=O)OC1CCC2(C)C(=CC=C3C2CCC2(C)C3CCC2C(C)/C=C/C(C)C(C)C)C1(C)C (stereo unspecified)	22%	-15%
CCN(CC)/[N+]([O-])=N/O	-3%	-15%
SMILES	Marburg entry	Lassa entry
COc1cc([C@@H]2c3cc4c(cc3[C@@H](O[C@@H]3O[C@@H]5CO[C@@H](C)O[C@H]5[C@H](O)[C@H]3O)[C@H]3COC(=O)[C@H]23)OCO4)cc(OC)c1O	u	1.1µM*
c1ccc2sc(C3(N4CCCC4)CCCCC3)cc2c1	6.3µM*	1%
OC1OC[C@H](O)[C@@H](O)[C@H]1O (stereo partly specified)	-27%	u
Brc1c(Br)c(Br)c2[nH]cnc2c1Br	-22%	9%
CN1C2CCC1CC(OC(c1ccccc1)c1ccccc1N)C2 (stereo unspecified)	18µM*	-8%
COc1ccc(C(=O)Nc2ccccc2CCC2CCCCN2C)cc1 (stereo unspecified)	u	2%
COCCN1C(=NCCc2cccnc2)NC(c2ccccc2)C(C(=O)OC)=C1C (stereo unspecified)	54%[8.59 µM]	u
CO/C=C(/C(=O)OC)c1ccccc1Oc1cc(Oc2ccccc2C#N)ncn1	28µM*	22µM*
CC(C)C[C@H](NC(=O)CNC(=O)[C@H](Cc1ccc(O)cc1)NC(=O)[C@H](CO)NC(=O)[C@H](Cc1c[nH]c2ccccc12)NC(=O)[C@H](Cc1cnc[nH]1)NC(=O)[C@@H]1CCC(=O)N1)C(=O)N[C@@H](CCCN=C(N)N)C(=O)N1CCC[C@H]1C(=O)NCC(N)=O (stereo in doubt)	-2%	-13%
COC(=O)[C@@H]1[C@H](CCc2ccccc2)NC(=O)N(Cc2ccccc2)[C@H]1C	-24%[8.59 µM]	x
CC1CC[C@@]2(OC1)O[C@@H]1[C@@H](O)[C@H]3C4CC[C@H]5C[C@@H](O[C@@H]6O[C@H](CO)[C@H](O[C@@H]7O[C@H](CO)[C@@H](O)[C@H](O[C@@H]8OC[C@@H](O)[C@H](O)[C@H]8O)[C@H]7O[C@@H]7O[C@H](CO)[C@@H](O)[C@H](O[C@@H]8O[C@H](CO)[C@@H](O)[C@H](O)[C@H]8O)[C@H]7O)[C@H](O)[C@H]6O)[C@H](O)C[C@]5(C)C4CC[C@]3(C)[C@H]1[C@@H]2C (stereo partly specified)	25µM*	14µM*
COc1ccc(-n2c(CNC(=O)c3ccc(OC)cc3OC)nnc2SC)cc1	-14%	u
O[C@H]1CCCC[C@H]1N1CCC(c2ccccc2)CC1	-12%	0%
C[C@@H]1O[C@@H](O[C@@H]2C=C3CC[C@@H]4[C@H](CC[C@]5(C)[C@@H](c6ccc(=O)oc6)CC[C@]45O)[C@@]3(C)CC2)[C@H](O)[C@H](O)[C@H]1O	u	1µM*

High-throughput results from PubChem.
